# From PubChem BioAssay AID493242 (Broad Institute, 2011)
# Potency and affinity values are given separately. The source made the active and inactive calls. Where a call stands in place of a potency, no number is given. No rule for the calls is given here.
# Target: Replicative DNA helicase DnaB (Mycobacterium tuberculosis (strain ATCC 25618 / H37Rv)) (UniProt P9WMR3)
# Test: DnaB intein splicing inhibition, Mycobacterium tuberculosis H37Rv, biochemical plate reader, confirmatory dose response (AID 493242)
# Replicative DNA helicase DnaB (Mycobacterium tuberculosis (strain ATCC 25618 / H37Rv)), sequence (P9WMR3 whole entry, looked up): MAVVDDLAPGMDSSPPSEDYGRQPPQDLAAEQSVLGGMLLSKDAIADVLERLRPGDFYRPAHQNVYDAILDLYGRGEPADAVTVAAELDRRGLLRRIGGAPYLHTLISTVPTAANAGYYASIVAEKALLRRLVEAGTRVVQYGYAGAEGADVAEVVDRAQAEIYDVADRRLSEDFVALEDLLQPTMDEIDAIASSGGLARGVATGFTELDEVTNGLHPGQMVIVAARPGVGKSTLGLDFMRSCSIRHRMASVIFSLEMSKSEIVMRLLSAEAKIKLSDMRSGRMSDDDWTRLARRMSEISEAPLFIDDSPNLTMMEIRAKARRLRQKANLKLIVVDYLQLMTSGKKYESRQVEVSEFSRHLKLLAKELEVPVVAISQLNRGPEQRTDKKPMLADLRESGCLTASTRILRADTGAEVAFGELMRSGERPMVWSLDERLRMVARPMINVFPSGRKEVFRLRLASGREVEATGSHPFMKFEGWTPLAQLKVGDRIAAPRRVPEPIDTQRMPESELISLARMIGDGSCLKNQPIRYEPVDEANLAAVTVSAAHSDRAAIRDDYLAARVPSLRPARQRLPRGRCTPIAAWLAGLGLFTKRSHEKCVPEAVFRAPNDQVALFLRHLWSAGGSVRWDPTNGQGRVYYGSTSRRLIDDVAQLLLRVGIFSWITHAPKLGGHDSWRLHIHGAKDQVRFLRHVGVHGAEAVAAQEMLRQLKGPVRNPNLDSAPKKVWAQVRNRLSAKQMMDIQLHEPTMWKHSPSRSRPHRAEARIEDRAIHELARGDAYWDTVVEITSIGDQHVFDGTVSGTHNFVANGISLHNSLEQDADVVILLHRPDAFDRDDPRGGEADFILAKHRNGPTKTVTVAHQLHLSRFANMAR
compound,measurement,value
Nc1cn(-c2ccccc2)nc1-c1ccc(F)cc1,outcome,inactive
